Assay results as given in PubChem BioAssay AID1851 (National Center for Advancing Translational Sciences (NCATS), 2009).
Among all 16,000 compounds or so, about 2,600 (16%) were called active. Roughly 20% stayed inconclusive and do not appear here. Not all results are given here. Unmarked numbers belong to inactive results. The call rests on the fitted dose curve; in most records, active means well fitted curve in the direction sought with a large enough effect; inconclusive means small, poorly fitted or top-dose-only effect, or effect the other way; inactive means no such curve, though single readings can be large or run the other way.

Target: Cytochrome P450 2D6 (Homo sapiens) (UniProt P10635)
Sequence (P10635 whole entry, looked up): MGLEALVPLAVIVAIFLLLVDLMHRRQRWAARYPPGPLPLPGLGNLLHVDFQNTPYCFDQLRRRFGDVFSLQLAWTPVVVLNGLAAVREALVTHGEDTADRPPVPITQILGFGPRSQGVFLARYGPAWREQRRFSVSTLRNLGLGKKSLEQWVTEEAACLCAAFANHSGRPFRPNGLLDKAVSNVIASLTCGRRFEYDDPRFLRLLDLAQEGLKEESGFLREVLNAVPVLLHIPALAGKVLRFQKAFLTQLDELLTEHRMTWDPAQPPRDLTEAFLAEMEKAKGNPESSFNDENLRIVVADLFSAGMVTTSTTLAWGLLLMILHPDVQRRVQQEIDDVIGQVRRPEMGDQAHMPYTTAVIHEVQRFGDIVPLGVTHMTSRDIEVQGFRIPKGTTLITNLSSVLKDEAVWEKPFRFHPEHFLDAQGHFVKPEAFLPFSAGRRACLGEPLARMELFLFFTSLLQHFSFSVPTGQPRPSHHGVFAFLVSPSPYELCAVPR
Assay: Cytochrome panel assay with activity outcomes
Details: recombinant CYP, pro-luciferin dealkylation, luminescence, p450-cyp2d6; series mostly up to 57.1 µM; activity, negative = inhibition: at the top concentration
On the % scale 0 is the no-effect control and ±100 the full control effect.

SMILES	activity, negative = inhibition	AC50
O=C(Nc1cccc(F)c1)N1CCCC2(CCN(C(=O)c3cc(C(F)(F)F)cc(C(F)(F)F)c3)CC2)C1	-4.07%	–
COc1cccc(Cn2c(=O)c(CCc3ccccc3)nc3cnc(OC)nc32)c1	-7.48%	–
CC(C)NC(=O)c1ccc(-c2cccc(C(F)(F)F)c2)o1	-3.7%	–
N#Cc1ccccc1-c1cncnc1NCc1cccnc1	-4.85%	–
Cc1cc(NC(=O)C2C3C(=O)N(Cc4ccc(Cl)cc4)C(C(=O)NC(C)(C)C)C34C=CC2(C)O4)no1 (configuration not stated)	4.95%	–
COc1ccc(NC(=O)C2(c3ccc(NC(=O)c4ccc(OC(C)=O)cc4)cc3)CCCC2)cc1	-0.389%	–
Nc1ccc(CCNc2ncnc3c2ncn3[C@@H]2O[C@@H](CO)[C@H](O)[C@@H]2O)cc1	-4.1%	–
O=c1c(-c2nc3ccccc3s2)cccn1Cc1ccc(Cl)cc1	-12.9%	–
O=C(O)[C@H](/C=C\c1ccccc1)c1ccccc1	-18.1% [at 11.4 µM]	–
CCOC(=O)C1=C(N)n2c(s/c(=C/c3ccccc3)c2=O)=C(C(=O)OCC)C1c1ccccc1 (configuration not stated)	5.82%	–
Cc1nn(CC(O)COc2ccc3c(c2)CCC3)c(C)c1Br (configuration not stated)	-17%	–
COc1cc(OC)c2c(c1)C(=O)c1cc(OC)cc(OC)c1C2=O	10.3%	–
CS(=O)(=O)N1CCN(c2ccc(C(=O)NC3C4CC5CC(C4)CC3C5)cc2[N+](=O)[O-])CC1 (configuration not stated)	-10%	–
CCCCCOC(=O)CSc1nnc(-c2ccccc2)c(=O)[nH]1	16.4%	–
COCCn1c(=O)c(-c2cn(C)c3ccccc23)nc2cnc(Oc3ccc(OC)cc3)nc21	-4.68%	–
CC(=O)Nc1nc2ccccc2n1Cc1ccccc1	-11.8%	–
O=C(Cc1ccccc1)N/N=C/c1ccccc1OCc1ccc(Cl)cc1	-27.7%	–
CCNc1ncc2nc(-c3ccc(Cl)cc3)c(=O)n(C[C@H]3CCCO3)c2n1	5.84%	–
COCCNc1nc(-c2cccc(OC)c2)nc2ccccc12	–	20 µM (active)
Cc1cccc(CNc2ncncc2-c2ccccc2C(F)(F)F)c1	–	12.6 µM (active)
CC(C)C(=O)Cc1ccc2ccccc2n1	5.06% [at 11.4 µM]	–
Cc1cc(-c2cc(-c3ccc(Cl)cc3)nc(N)c2C#N)co1	-12.3%	–
Cc1cc(=O)[nH]c2c1c(C)nn2C1CCOC(C)(C)C1 (configuration not stated)	-7.73%	–
c1ccc(-n2ncc3c2ncn2cnnc32)cc1	-5.51%	–
O=c1cc(N2CCC(Cc3ccccc3)CC2)[nH]c(=O)n1C1CCCCC1	-6.84%	–
O=C(O)[C@@H]1[C@@H]2C[C@@H]3[C@@H](OC(=O)[C@@H]31)[C@H]2Br	0.593% [at 11.4 µM]	–

SMILES	activity, negative = inhibition	AC50
CC(CCc1ccccc1)NC(=O)/C=C/c1ccccc1 (configuration not stated)	-18.2%	–
Cc1[nH]nc(N2CCCCCC2)c1[N+](=O)[O-]	–	15.8 µM (active)
CCCN(CCC)CCCNC(=O)CS(=O)Cc1nc(-c2ccc(OC)c(OC)c2)oc1C (configuration not stated)	–	5.01 µM (active)
Cc1ccc(Nc2c([N+](=O)[O-])ccc3c2=NC2(CCCCC2)N=3)cc1	–	25.1 µM (active)
Cc1ccc(CSc2nnc3c(n2)OC2(Nc4ccccc4-3)C(=O)Nc3ccc(F)cc32)cc1 (configuration not stated)	–	25.1 µM (active)
COC(=O)N1CC(=O)N(OC)C1c1ccc(Cl)cc1Cl (configuration not stated)	3.25%	–
Cn1c(CN2CCOCC2)nnc1SCc1ccccc1	-4.83%	–
CC1CCC(C(=O)NC(C(=O)N2CCC(N3CCCCC3)CC2)C(C)C)CC1 (configuration not stated)	-5.87%	–
C=C1CCO[C@@]2([C@H](O)[C@@](C)(O)CO)NC(=O)[C@]1(O)NC2=O	9.37% [at 11.4 µM]	–
c1ccc(C[C@@H](Nc2cccnc2)c2ccccc2)cc1	–	1 µM (active)
O=C1C2C3C=CC(C3)C2C(=O)N1c1ncn[nH]1 (configuration not stated)	-1.56%	–
c1ccc(-c2n[nH]c(-c3ccccc3)c2-c2nc3ccccc3[nH]2)cc1	-22.8%	–
O=C(Nc1nc(-c2ccccc2)cs1)c1ccc(Br)o1	-26.9%	–
COc1ccccc1CNc1ncncc1-c1ccccc1Cl	–	2 µM (active)
COc1ccc(S(=O)(=O)N2CCCN(CC(=O)Nc3ccc(OC)c(Cl)c3)CC2)cc1	–	11.2 µM (active)
COc1ccc2[nH]c(=O)c(CN(CCO)C(=O)c3cccs3)cc2c1	5.47%	–
COc1ccc(C(C)(C)C)cc1NC(=O)c1cncc(Br)c1	9.49%	–
Cn1c(/C=N/NC(=O)c2ccccc2Br)nc2ccccc21	-16.1%	–
COCCn1c(=O)cnc2cnc(Nc3ccccc3)nc21	-5.45%	–
CCn1cc(C(=O)O)c(=O)c2cnc(N3CCNCC3)nc21	9.12% [at 25.6 µM]	–
Nc1c(-c2cccs2)cnn1-c1nc(-c2ccc(F)cc2)cs1	14.5%	–
CC[C@@H]1CC(=O)N(SC[C@H](N)C(=O)O)C1=O	7.85% [at 11.4 µM]	–
COc1ccc(-n2c(SC)nc(O)c(Cc3ccccc3)c2=O)cc1	-3.51%	–
Cn1c(=O)c(-c2ccc(F)c(F)c2)nc2cncnc21	-1.7%	–
COc1ccc(CCN(C)CCC(=O)Nc2c(C)cc(C)cc2C)cc1OC	-65.7%	–
COc1ccccc1CCn1c(=O)c(-c2ccc(Cl)cc2)nc2cncnc21	-8.73%	–
